# Measurements published in PubChem BioAssay AID1511 (Johns Hopkins Ion Channel Center, 2009).
# Hit rate of the full screen: of about 310,000 compounds, about 1,600 (0.52%) were called active. The list comes from a sample in which actives are over-represented; it also holds similar structures and randomly drawn compounds. Unmarked numbers belong to inactive results.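 Rule for the calls: active = activation above the mean of controls blocked by dofetilide plus 5 SD; inactive = the rest.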
# Molecular target: Voltage-gated inwardly rectifying potassium channel KCNH2 (Homo sapiens) (UniProt Q12809)
# Sequence (Q12809 whole entry, looked up): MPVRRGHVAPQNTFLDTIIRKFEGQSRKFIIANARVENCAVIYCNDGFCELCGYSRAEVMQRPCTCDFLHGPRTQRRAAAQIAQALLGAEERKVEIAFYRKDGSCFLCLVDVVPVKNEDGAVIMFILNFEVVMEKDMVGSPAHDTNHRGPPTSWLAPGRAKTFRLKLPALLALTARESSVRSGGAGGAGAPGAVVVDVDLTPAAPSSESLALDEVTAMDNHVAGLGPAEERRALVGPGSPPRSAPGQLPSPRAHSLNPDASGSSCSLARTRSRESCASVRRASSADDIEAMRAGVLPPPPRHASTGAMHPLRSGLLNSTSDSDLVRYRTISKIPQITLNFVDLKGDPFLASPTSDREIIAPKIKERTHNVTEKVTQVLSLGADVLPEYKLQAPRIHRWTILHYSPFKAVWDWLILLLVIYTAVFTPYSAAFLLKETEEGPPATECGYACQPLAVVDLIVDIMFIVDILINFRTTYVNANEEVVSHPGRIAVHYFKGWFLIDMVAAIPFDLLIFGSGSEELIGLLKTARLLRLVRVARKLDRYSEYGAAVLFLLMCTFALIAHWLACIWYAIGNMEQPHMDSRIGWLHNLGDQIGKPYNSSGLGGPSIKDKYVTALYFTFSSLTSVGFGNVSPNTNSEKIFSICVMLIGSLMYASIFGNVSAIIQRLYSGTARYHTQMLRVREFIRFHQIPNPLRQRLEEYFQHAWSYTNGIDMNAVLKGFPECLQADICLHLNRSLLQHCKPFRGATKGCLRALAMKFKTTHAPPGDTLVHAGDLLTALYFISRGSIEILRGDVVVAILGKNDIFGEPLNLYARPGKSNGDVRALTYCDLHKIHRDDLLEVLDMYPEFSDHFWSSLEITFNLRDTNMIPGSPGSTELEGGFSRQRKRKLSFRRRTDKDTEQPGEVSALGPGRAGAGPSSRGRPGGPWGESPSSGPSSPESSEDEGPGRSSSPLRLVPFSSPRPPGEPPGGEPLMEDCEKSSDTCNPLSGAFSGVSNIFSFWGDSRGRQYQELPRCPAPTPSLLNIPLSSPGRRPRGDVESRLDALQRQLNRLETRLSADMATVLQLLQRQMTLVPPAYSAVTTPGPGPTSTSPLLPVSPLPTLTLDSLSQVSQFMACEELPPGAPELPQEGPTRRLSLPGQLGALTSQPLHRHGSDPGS
# Experiment: hERG rescue from dofetilide block, primary screen, cell-based, CHO-hERG, FluxOR thallium flux, dofetilide IC70 (AID 1511);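 note: thallium influx through hERG after potassium depolarization seen as dye fluorescence rise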
# Details: dofetilide IC70 present, at 10 µM, active compounds read high
row,Structure (SMILES),"activation (rescue from dofetilide block), less the hit threshold"
1,COc1cc(S(=O)(=O)N2CCOCC2)ccc1NC(=O)COc1ccc(N(C)S(=O)(=O)c2ccc(C)cc2)cc1,-22.3%
2,CCCN(C(=O)CSc1nnnn1C)c1c(N)n(Cc2ccccc2)c(=O)[nH]c1=O,-7.93%
3,Cn1c(SCC(=O)N2CCOCC2)nnc1-c1ccc(NC(=O)c2ccccc2F)cc1,6.37% (active)
4,CC1CCN(S(=O)(=O)c2ccc3ncn(CC(=O)N(C)C4CCCCC4)c(=O)c3c2)CC1,-5.76%
5,CCOC(=O)c1ccc(Nc2cc3ccccc3c(=O)[nH]2)cc1,-10.6%
6,COc1ccc(CCNC(=O)NS(=O)(=O)c2ccc(C)cc2)cc1OC,0.48%
7,O=[N+]([O-])c1ccccc1S(=O)(=O)Nc1cccc2cccnc12,-0.19%
8,Cc1ccc(NS(=O)(=O)c2ccc(C)c(NC(=O)COc3ccc4ccccc4c3)c2)c(C)c1,-12.4%
9,Cc1ccc2c(c1)nnc1nnc(SCC(=O)O)n12,1.69%
10,CCCCNC(=O)CCn1c(=S)[nH]c2cc3c(cc2c1=O)OCO3,-6.01%
11,O=C1c2ccccc2C(=O)N1Cc1cc(-c2ccccc2Cl)no1,11.4% (active)
12,Cc1ccc(C)c(C(C)NC(=O)C2CCCO2)c1 (stereo not drawn),-6.97%
13,CN(C)c1cc(N)c2ccccc2n1 (tested in a mixture with another compound),5% (active)
14,CCCCn1c(=S)[nH]c2ncccc2c1=O,-2.34%
15,CCc1nc2sc3c(Cl)ncnc3c2c2c1CCCC2,-13.4%
16,O=C(COC(=O)c1ccccc1NC(=O)c1ccco1)Nc1ccc2c(c1)OC(F)(F)O2,-13.6%
17,Cc1cc(C)cc(NC(=O)NC2CCCCCCC2)c1,-9%
18,CCCNCc1cc(OCC)c(OCC(=O)Nc2ccccc2)cc1Br,-25.3%
19,Cc1ccc(NC(=O)Nc2cccnc2)cc1,-1.84%
20,O=C1CCCc2c1nc(-c1cccc(Cl)c1)n2O,-10.5%
21,CSc1cccc(NC(=S)N(C(C)C)C(C)c2ccccn2)c1 (stereo not drawn),-10.5%
22,Cc1cc(C)c2c(n1)sc1c(=O)n(-c3ccccc3)c(=O)[nH]c12,-5.76%
23,O=C1Nc2cc(Cl)c(Cl)cc2N(O)N1c1ccccc1Cl,-11.3%
24,Cc1cccc(NC(=S)NC(=O)c2ccc(Br)o2)c1,17.4% (active)

row,Structure (SMILES),"activation (rescue from dofetilide block), less the hit threshold"
1,Cc1nc(N2CCOCC2)sc1C(=O)NN,4.6% (active)
2,Cc1cccc(S(=O)(=O)N2CN(CC3CCCO3)c3nc4ccccc4nc32)c1 (stereo not drawn),-10.3%
3,CCCCn1c(=S)[nH]c2ccccc2c1=O,7.08% (active)
4,COc1ccc(CCNC(=O)C(=O)Nc2ccc3nc4n(c(=O)c3c2)CCCCC4)cc1OC,-11.8%
5,Cc1ccc(S(=O)(=O)N(CC(=O)NCc2ccco2)c2ccccc2C)cc1,-7.72%
6,Cc1cccc(NC(=O)Cc2ccc(Br)cc2)n1,-12.3%
7,O=C(NNC(=S)NC1CCCCC1)c1ccccc1Cl,-19.3%
8,O=C(CCn1c(=S)[nH]c2cc3c(cc2c1=O)OCO3)NCc1ccc(Cl)cc1,4.99% (active)
9,Cc1ccc2nc(-c3ccncc3)cc(C(=O)Nc3ccncc3)c2c1,-6.13%
10,O=C(O)c1ccc(Cn2c(=S)[nH]c3cc(Cl)ccc3c2=O)cc1,-3.87%
11,COc1cc(NS(=O)(=O)c2ccc3ccccc3c2)c2ncccc2c1,5.48% (active)
12,CS(=O)(=O)N(Cc1nc2sc3c(c2c(=O)[nH]1)CCCC3)C1CCCCC1,-10.9%
13,O=C1CC(c2cccc(F)c2)C2=C(CCCC2=O)N1 (stereo not drawn),-5.36%
14,COc1cc(C(=O)Nn2c(O)c(C3=c4ccccc4=NC3=O)sc2=S)ccc1O,-14.6%
15,Cc1cc([N+](=O)[O-])ccc1NC(=O)C1CCCO1 (stereo not drawn),-1.96%
16,C=Cn1cc[n+](CC(=O)c2ccc(OC)c(OC)c2)c1,-13.3%
17,COc1ccc(COC(=O)N/N=C(\C)CC(=O)Nc2ccc(Cl)cc2)cc1,-11.8%
18,O=P(O)(CP(=O)(c1ccccc1)c1ccccc1)c1ccccc1O,6.37% (active)
19,Cc1ccc(/C=N/NC(=O)c2cc3ccccc3cc2O)o1,41.5% (active)
20,Cc1cccc(NC(=O)NC(=S)NC(=O)c2ccccc2)c1,-0.76%
21,O=c1c2ccccc2ncn1CCCCOc1ccccc1F,-7.18%
22,CCc1ccc(CN(C)C(=O)CCc2nnc(-c3ccc(-c4ccccc4)cc3)o2)nc1,-22.3%
23,c1ccc(NCc2cccc3ccccc23)nc1,-3.89%
24,C=CCNC(=S)NNC(=O)c1cc(Cl)ccc1OC,-3.41%
